This note sets out measurements from ChEMBL document CHEMBL1157539, “Thousands of chemical starting points for antimalarial lead identification” (Nature, 2010).

What all share (assay type): functional
For assay [1], the system named is Plasmodium falciparum. The assay can be described thus: GSK_TCMDC: Inhibition of Plasmodium falciparum 3D7 in whole red blood cells, using parasite LDH activity as an index of growth. Test compounds present at 2uM.
The test system of assay [2] is Plasmodium falciparum. Briefly: GSK_TCMDC: Inhibition of Plasmodium falciparum Dd2 in whole red blood cells, using parasite LDH activity as an index of growth. Test compounds present at 2uM.
The subject of assay [3] is HepG2. The assay can be described thus: GSK_TCMDC: Percent inhibition of human HepG2 cell line. Test compounds present at 10uM.

Broadly, the Inhibition is the share of the control response that was lost under treatment. As to `CN(C)c1ccc(-c2cscc2C(=O)NC2CCCN(Cc3cccnc3)C2)cc1.O=C(O)C(F)(F)F` (centres undefined), the Inhibition in assay [1] is 89%; in assay [2], 70%; in assay [3] it was 5%.
On the same counts, the results for `Cc1cccc2nc(-c3ccc(-c4cccc(CN5CCC(C(N)=O)CC5)c4)s3)[nH]c12.O=C(O)C(F)(F)F` are 86%, 16% and 1%.
Turning to `CCCc1cc(C(=O)N[C@@H](Cc2ccccc2)[C@H](O)CNC2CCOCC2)c(F)c(N2CCCCS2(=O)=O)c1`, the results for the Inhibition in assay [1], in assay [2] and in assay [3] were 97%, 97% and 0%, respectively.
Regarding `Cc1cccc(CN2CCCN(Cc3ccc(C(=O)Nc4ccc(C)c(F)c4)cc3)CC2)c1.O=C(O)C(F)(F)F`, the Inhibition turned out to be 85% in assay [1], 3% in assay [2] and 47% in assay [3].
Take `O=C(NCCc1ccccc1)c1cc(-c2cccnc2)cnc1NCC1CC1`: the Inhibition in assay [1] was found to be 93%; in assay [2] it was 35%; in assay [3], 3%.
Take `Br.CC1(C)NC(N)=NC(=N)N1OCCCOc1ccc([N+](=O)[O-])cc1`: the Inhibition in assay [1] amounted to 94%; in assay [2], 80%; in assay [3] it was 68%.
On to `Cc1ccc(CN2CCCN(Cc3ccc(C(=O)Nc4ccc(Cl)cc4)cc3)CC2)s1.O=C(O)C(F)(F)F`, for which the Inhibition was found to be 85% in assay [1], 5% in assay [2] and 53% in assay [3].
With `Cc1cnc(NC(=O)c2cn(-c3ccccc3)nc2-c2cccs2)s1`, the Inhibition in assay [1] worked out at 91%; in assay [2] it was 1%; in assay [3] it was 0%.
On the same counts, the results for `COc1cc2c(C3CCN(CC4CCN(C(=O)/C=C/c5ccc(Cl)c(Cl)c5)CC4)CC3)c[nH]c2cn1` are 100%, 88% and 27%.
Turning to `O=C(/C=C/c1ccccc1Cl)Nc1ccc(Br)c(OCCN2CCN(CCN3CCCC3)CC2)c1.O=C(O)C(=O)O`, the figures for the Inhibition in assay [1], in assay [2] and in assay [3] were 99%, 89% and 26%, respectively.
On to `CCCN(CCC)C(=O)c1cc(C(=O)N[C@@H](Cc2ccccc2)[C@H](O)CNC(C)(C)c2cccc(OC)c2)cc(N2CCCCS2(=O)=O)c1`, for which the Inhibition in assay [1] turned out to be 99%; in assay [2], 74%; in assay [3] it was 16%.
On the same counts, the results for `CC(C)(C)c1ccc(OC(=O)c2ccc(NC(=O)N[C@@H](Cc3ccc(O)cc3)C(=O)NC3CCN(Cc4ccc(O)cc4)C3)cc2)cc1.O=C(O)C(F)(F)F` (some centres undefined) are 92%, 67% and 0%.
Regarding `O=C(Nc1cccc(CN2CCCN(Cc3ccc(O)cc3)CC2)c1)c1ccc2ccccc2n1.O=C(O)C(F)(F)F`, the Inhibition in assay [1] turned out to be 90%; in assay [2], 22%; in assay [3] it was 13%.
On the same counts, the results for `CC(=O)O.COc1ccc(CNc2ccc3nc(N)nc(N)c3c2)cc1` are 99%, 84% and 39%.
Take `O=C(NCCCCN1CCC(c2ccc([N+](=O)[O-])cc2)CC1)c1ccc(NC(=O)c2ccc(Cl)cc2)cc1`: the Inhibition in assay [1] was found to be 100%; in assay [2], 55%; in assay [3] it was 15%.
As for `CCN(CC)CCCNc1nccc(N(C)c2ccc(NC(=O)Nc3cc(C(F)(F)F)ccc3F)cc2)n1.O=C(O)C(F)(F)F`, the results for the Inhibition in assay [1], in assay [2] and in assay [3] were 94%, 19% and 96%, respectively.
On the same counts, the results for `O=c1cc(NCCCNCc2cccc(C(F)(F)F)c2Cl)[nH]c2ccccc12` are 94%, 24% and 0%.
For the compound `COc1ccc(C(O)CNC(C)CCc2ccc(F)cc2)cc1C(F)(F)F.Cl` (centres undefined), the Inhibition came out at 99% in assay [1], 98% in assay [2] and 92% in assay [3].
On the same counts, the results for `CC(Sc1nc(-c2ccccc2)c(-c2ccccc2)o1)C(=O)NC1CC1` (centres undefined) are 94%, 91% and 13%.
On the same counts, the results for `CC(C)(C)C1CCC(C(=O)c2ccc3ccccc3c2O)CC1` (centres undefined) are 83%, 63% and 0%.
On the same counts, the results for `CC(C)CNC(=O)c1cncc(-c2ccc(CN(C)C3CCN(C)CC3)cc2)c1.O=C(O)C(F)(F)F` are 100%, 84% and 15%.
Turning to `O=C(Nc1ccc(-c2cccc(-c3nc4cc(C(F)(F)F)ccc4[nH]3)c2)cc1)c1csnn1`, the figures for the Inhibition in assay [1], in assay [2] and in assay [3] were 98%, 25% and 42%, respectively.
For the compound `Cc1cc(N2CCCC2)nc(Nc2ccc(NC(=O)c3ccccc3)cc2)n1`, the Inhibition in assay [1] is on record as 100%; in assay [2] it was 65%; in assay [3], 26%.
In the case of `Fc1cccc(Nc2nc(NCCc3ccc(Cl)cc3)nc(Nc3cccc(F)c3)n2)c1`, the Inhibition was 93% in assay [1], 30% in assay [2] and 0% in assay [3].
On the same counts, the results for `Cc1[nH]cc(Br)c(=O)c1-c1ccc(Oc2ccc(OC(F)(F)F)cc2)cc1` are 96%, 92% and 22%.
On the same counts, the results for `COc1cc2nc(C)nc(Nc3cccc(Br)c3)c2cc1OC.Cl` are 100%, 82% and 0%.
On the same counts, the results for `COc1ccc(-c2nc3cccnc3n2CC(=O)Nc2cc(Cl)c(Cl)cc2Cl)c(OC)c1` are 100%, 17% and 99%.
With `Br.CC1(C)NC(N)=NC(=N)N1OCCOc1cccc(C(F)(F)F)c1`, the results for the Inhibition in assay [1], in assay [2] and in assay [3] were 93%, 97% and 67%, respectively.
